“And” between values parts separate entries of the source, which are not always exact repeats. Equal values may be shown once. Results filed as inconclusive are left out. More than one record can exist for a structure, and the calls need not agree. The source made the active and inactive calls. How the source made its calls, unless noted: active means hit-call score of the fitted dose curve at least 0.9, where 1 is the maximum; inactive means score below 0.9.
What was measured:
[1] = read-out: matrix metalloproteinase-3 (MMP3), MMP3 (gene 4314); test: LTEA_HepaRG_MMP3: Life Technologies and Expression Analysis (LTEA) Assay for matrix metalloproteinase-3 (MMP3) using HepaRG (AID 2283519); settings: mRNA level, 48 h; actives raise or lower the signal
Method in brief: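 Differentiated human HepaRG cells, plated 48 h on collagen I, were exposed in duplicate for 48 h in serum-free induction medium to eight half-log concentrations up to 100 uM in 0.5% DMSO. MMP3 mRNA was quantified by TaqMan qRT-PCR, normalised to ACTB, GAPDH and POLR2A.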

[2] = read-out: Paternally Expressed 10 (PEG10), PEG10 (gene 23089); test: LTEA_HepaRG_PEG10: Life Technologies and Expression Analysis (LTEA) Assay for Paternally Expressed 10 (PEG10) using HepaRG (AID 2283520); settings: mRNA level, 48 h; actives raise or lower the signal;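 on AC50: PEG10 transcript by qRT-PCR normalised to ACTB GAPDH and POLR2A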
Method in brief: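 Chemicals tested on HepaRG cells for 48 h, highest concentration 100 uM. PEG10 expression assessed by qRT-PCR relative to DMSO control.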

[3] = read-out: Nuclear factor NF-kappa-B p105 subunit (Homo sapiens) (UniProt P19838); test: LTEA_HepaRG_NFKB1: Life Technologies and Expression Analysis (LTEA) Assay for Nuclear Factor Kappa B Subunit 1 (NFKB1) using HepaRG (AID 2283521); settings: mRNA level, 48 h; actives raise or lower the signal
Method in brief: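 NFKB1 transcript was measured by TaqMan qRT-PCR on Fluidigm arrays, normalised to three housekeeping genes and fitted in both directions against 0.5% DMSO. HepaRG cells were dosed in duplicate for 48 h in serum-free induction medium, eight half-log steps from 100 uM.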

[4] = read-out: Protein phosphatase 2A (PPP2R4), PTPA (gene 5524); test: LTEA_HepaRG_PPP2R4: Life Technologies and Expression Analysis (LTEA) Assay for Protein phosphatase 2A (PPP2R4) using HepaRG (AID 2283522); settings: mRNA level, 48 h; actives raise or lower the signal
Method in brief: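 Gene-expression endpoint in HepaRG hepatic cells: 48 h treatment across eight half-log concentrations up to 100 uM in 0.5% DMSO. PPP2R4 mRNA by qRT-PCR, normalized to three endogenous control genes.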

[5] = read-out: Phosphatase and tensin (PTEN), PTEN (gene 5728); test: LTEA_HepaRG_PTEN: Life Technologies and Expression Analysis (LTEA) Assay for Phosphatase and tensin (PTEN) using HepaRG (AID 2283523); settings: mRNA level, 48 h; actives raise or lower the signal
Method in brief: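 Differentiated human HepaRG cells, plated 48 h then switched to serum-free induction medium, were exposed in duplicate for 48 h to eight half-log concentrations up to 100 uM in 0.5% DMSO. PTEN mRNA measured by TaqMan qRT-PCR, normalized to ACTB/GAPDH/POLR2A, bidirectional fit versus DMSO.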

[6] = read-out: solute carrier (SLC22A1), SLC22A1 (gene 6580); test: LTEA_HepaRG_SLC22A1: Life Technologies and Expression Analysis (LTEA) Assay for solute carrier (SLC22A1) using HepaRG (AID 2283524); settings: mRNA level, 48 h; actives raise or lower the signal
Method in brief: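 Human HepaRG cells were plated 48 h, switched to serum-free induction medium, then exposed in duplicate for 48 h to 8-point half-log series from 100 uM in 0.5% DMSO. SLC22A1 mRNA measured by qRT-PCR, normalized to ACTB/GAPDH/POLR2A, fitted bidirectionally versus DMSO.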

[7] = read-out: Pyruvate Dehydrogenase Kinase 4 (PDK4), PDK4 (gene 5166); test: LTEA_HepaRG_PDK4: Life Technologies and Expression Analysis (LTEA) Assay for Pyruvate Dehydrogenase Kinase 4 (PDK4) using HepaRG (AID 2283525); settings: mRNA level, 48 h; actives raise or lower the signal
Method in brief: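 Differentiated human HepaRG cells, pre-cultured 48 h, were exposed in duplicate for 48 h in serum-free induction medium to eight half-log concentrations up to 100 uM in 0.5% DMSO. PDK4 mRNA was quantified by qRT-PCR, normalized to ACTB, GAPDH and POLR2A, bidirectional fitting versus DMSO.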

[8] = read-out: succinate dehydrogenase complex iron sulfur subunit B (SDHB), SDHB (gene 6390); test: LTEA_HepaRG_SDHB: Life Technologies and Expression Analysis (LTEA) Assay for succinate dehydrogenase complex iron sulfur subunit B (SDHB) using HepaRG (AID 2283528); settings: mRNA level, 48 h; actives raise or lower the signal
Method in brief: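 SDHB transcript level read by TaqMan qRT-PCR, housekeeping-normalised (ACTB, GAPDH, POLR2A), after 48 h chemical treatment of plated HepaRG cells; eight concentrations top 100 uM, half-log steps, 0.5% DMSO, duplicates; fitted both directions against DMSO.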

[9] = read-out: Signal transducer and activator of transcription 3 (Homo sapiens) (UniProt P40763); test: LTEA_HepaRG_STAT3: Life Technologies and Expression Analysis (LTEA) Assay for Signal transducer and activator of transcription (STAT3) using HepaRG (AID 2283529); settings: mRNA level, 48 h; actives raise or lower the signal
Method in brief: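 Differentiated human HepaRG cells in serum-free induction medium were exposed in duplicate for 48 h to eight half-log concentrations up to 100 uM in 0.5% DMSO. STAT3 mRNA was quantified by TaqMan qRT-PCR, normalized to ACTB, GAPDH and POLR2A, and fitted bidirectionally against DMSO.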

[10] = read-out: solute carrier (SLCO1B1), SLCO1B1 (gene 10599); test: LTEA_HepaRG_SLCO1B1: Life Technologies and Expression Analysis (LTEA) Assay for solute carrier (SLCO1B1) using HepaRG (AID 2283530); settings: mRNA level, 48 h; actives raise or lower the signal
Method in brief: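 Human HepaRG cultures treated for 48 h with an eight-concentration half-log series topping at 100 uM; SLCO1B1 measured by qRT-PCR and fitted bidirectionally relative to DMSO.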

[11] = read-out: Transforming Growth Factor (TGFA), TGFA (gene 7039); test: LTEA_HepaRG_TGFA: Life Technologies and Expression Analysis (LTEA) Assay for Transforming Growth Factor (TGFA) using HepaRG (AID 2283532); settings: mRNA level, 48 h; actives raise or lower the signal
Method in brief: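 Differentiated human HepaRG cells, plated 48 h then switched to serum-free induction medium, were exposed in duplicate for 48 h to 8-point half-log series from 100 uM in 0.5% DMSO. TGFA mRNA measured by qRT-PCR, normalized to ACTB/GAPDH/POLR2A, bidirectional fit versus DMSO.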

[12] = read-out: Transforming Growth Factor (TGFB1), TGFB1 (gene 7040); test: LTEA_HepaRG_TGFB1: Life Technologies and Expression Analysis (LTEA) Assay for Transforming Growth Factor (TGFB1) Transporter using HepaRG (AID 2283533); settings: mRNA level, 48 h; actives raise or lower the signal
Method in brief: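 Eight-point concentration-response (max 100 uM, half-log) in HepaRG under serum-free induction conditions, 48 h. TGFB1 mRNA by qRT-PCR, housekeeping-normalized.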

[13] = read-out: TIMP1, TIMP1 (gene 7076); test: LTEA_HepaRG_TIMP1: Life Technologies and Expression Analysis (LTEA) Assay for TIMP1 using HepaRG (AID 2283534); settings: mRNA level, 48 h; actives raise or lower the signal
Method in brief: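 TIMP1 induction or repression in HepaRG cells after 48 h chemical exposure (eight concentrations, highest 100 uM), assessed by normalized qRT-PCR with bidirectional fitting to DMSO controls.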

[14] = read-out: Tumor necrosis factor receptor 1 (TNFRSF1A), TNFRSF1A (gene 7132); test: LTEA_HepaRG_TNFRSF1A: Life Technologies and Expression Analysis (LTEA) Assay for Tumor necrosis factor receptor 1 (TNFRSF1A) using HepaRG (AID 2283535); settings: mRNA level, 48 h; actives raise or lower the signal
Method in brief: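 Assay uses 48 h chemical treatment of differentiated HepaRG monolayers, tested in duplicate at eight concentrations from 100 uM downward in 0.5% DMSO. mRNA is normalized to ACTB, GAPDH and POLR2A, with induction or suppression fitted relative to vehicle.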

[15] = read-out: Thyroid Hormone Responsive (THRSP), THRSP (gene 7069); test: LTEA_HepaRG_THRSP: Life Technologies and Expression Analysis (LTEA) Assay for Thyroid Hormone Responsive (THRSP) using HepaRG (AID 2283536); settings: mRNA level, 48 h; actives raise or lower the signal
Method in brief: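 Differentiated human HepaRG cells were exposed in duplicate for 48 h in serum-free induction medium to eight concentrations (top 100 uM, half-log steps, 0.5% DMSO). Expression was quantified by TaqMan qRT-PCR, normalized to ACTB, GAPDH and POLR2A, with bidirectional fitting against DMSO.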

[16] = read-out: UDP glucuronosyltransferase (UGT1A6), UGT1A6 (gene 54578); test: LTEA_HepaRG_UGT1A6: Life Technologies and Expression Analysis (LTEA) Assay for UDP glucuronosyltransferase (UGT1A6) using HepaRG (AID 2283539); settings: mRNA level, 48 h; actives raise or lower the signal
Method in brief: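 Measures mRNA change in HepaRG hepatic cells exposed 48 h to chemicals (eight-point, maximum 100 uM, 0.5% DMSO vehicle) in serum-free induction medium. Expression normalized to endogenous controls; DMSO served as negative control and baseline.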

[17] = read-out: X-box binding protein 1 (XBP1), XBP1 (gene 7494); test: LTEA_HepaRG_XBP1: Life Technologies and Expression Analysis (LTEA) Assay for X-box binding protein 1 (XBP1) using HepaRG (AID 2283540); settings: mRNA level, 48 h; actives raise or lower the signal
Method in brief: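 Eight concentrations (half-log, highest 100 uM, 0.5% DMSO) tested in duplicate on HepaRG cells over 48 h in serum-free induction medium; qRT-PCR of XBP1 normalised to ACTB, GAPDH, POLR2A.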

[18] = LTEA_HepaRG_LDH_cytotoxicity: Cytotoxicity Assessment in the Life Technologies and Expression Analysis (LTEA) Assay (AID 2283563; active means hit-call score of the fitted dose curve at least 0.9, where 1 is the maximum;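 on AC50: LDH activity released into spent culture medium as a marker of cell death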)
Method in brief: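 Spent-medium LDH after 48 h chemical exposure of HepaRG cells in serum-free induction medium; eight concentrations, half-log dilutions from 100 uM, duplicate wells, fitted upward relative to 0.5% DMSO.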

[19] = ATG_XTT_Cytotoxicity: Cytotoxicity Assessment in the Attagene TRANS-FACTORIAL HepG2 Assay (AID 2283584; active means hit-call score of the fitted dose curve at least 0.9, where 1 is the maximum;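 on AC50: XTT signal for cell number as viability in transfected HepG2 cells; cells exposed to compound for 24 h before reading; active means loss of viability signal versus DMSO baseline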)
Method in brief: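 24 h chemical exposure of reporter-transfected HepG2; XTT signal loss vs DMSO indicates cytotoxicity.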

[20] = read-out: sulfotransferase 2A1 (SULT2A1), SULT2A1 (gene 6822); test: LTEA_HepaRG_SULT2A1: Life Technologies and Expression Analysis (LTEA) Assay for sulfotransferase 2A1 (SULT2A1) using HepaRG (AID 2283531); settings: mRNA level, 48 h; actives raise or lower the signal
Method in brief: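 Gene-expression endpoint in a human liver cell line: SULT2A1 mRNA change after 48 h chemical treatment, curves fitted in both directions relative to 0.5% DMSO vehicle. Concentrations spanned eight half-log steps from 100 uM.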

Measured: AC50

Sequence of Signal transducer and activator of transcription 3 (Homo sapiens) (P40763 whole entry, looked up): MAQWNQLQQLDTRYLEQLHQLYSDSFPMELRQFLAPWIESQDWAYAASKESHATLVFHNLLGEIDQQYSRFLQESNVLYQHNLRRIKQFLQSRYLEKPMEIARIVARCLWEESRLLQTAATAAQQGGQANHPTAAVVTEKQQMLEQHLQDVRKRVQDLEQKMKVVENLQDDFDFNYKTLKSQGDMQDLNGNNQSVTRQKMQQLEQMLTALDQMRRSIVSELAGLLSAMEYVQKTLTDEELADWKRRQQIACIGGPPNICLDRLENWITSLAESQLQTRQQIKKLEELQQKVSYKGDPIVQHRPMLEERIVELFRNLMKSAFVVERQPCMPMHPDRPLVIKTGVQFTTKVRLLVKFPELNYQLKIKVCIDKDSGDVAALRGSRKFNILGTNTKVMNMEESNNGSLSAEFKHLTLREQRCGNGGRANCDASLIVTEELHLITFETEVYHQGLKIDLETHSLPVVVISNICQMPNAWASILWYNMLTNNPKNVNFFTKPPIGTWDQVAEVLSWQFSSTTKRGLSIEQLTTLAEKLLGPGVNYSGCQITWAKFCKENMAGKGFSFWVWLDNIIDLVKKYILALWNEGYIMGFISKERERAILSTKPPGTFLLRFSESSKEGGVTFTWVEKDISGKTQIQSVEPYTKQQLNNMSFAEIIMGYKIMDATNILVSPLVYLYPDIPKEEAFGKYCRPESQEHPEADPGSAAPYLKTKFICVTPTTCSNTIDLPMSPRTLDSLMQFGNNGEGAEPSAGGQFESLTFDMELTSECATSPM
Sequence of Nuclear factor NF-kappa-B p105 subunit (Homo sapiens) (P19838 whole entry, looked up): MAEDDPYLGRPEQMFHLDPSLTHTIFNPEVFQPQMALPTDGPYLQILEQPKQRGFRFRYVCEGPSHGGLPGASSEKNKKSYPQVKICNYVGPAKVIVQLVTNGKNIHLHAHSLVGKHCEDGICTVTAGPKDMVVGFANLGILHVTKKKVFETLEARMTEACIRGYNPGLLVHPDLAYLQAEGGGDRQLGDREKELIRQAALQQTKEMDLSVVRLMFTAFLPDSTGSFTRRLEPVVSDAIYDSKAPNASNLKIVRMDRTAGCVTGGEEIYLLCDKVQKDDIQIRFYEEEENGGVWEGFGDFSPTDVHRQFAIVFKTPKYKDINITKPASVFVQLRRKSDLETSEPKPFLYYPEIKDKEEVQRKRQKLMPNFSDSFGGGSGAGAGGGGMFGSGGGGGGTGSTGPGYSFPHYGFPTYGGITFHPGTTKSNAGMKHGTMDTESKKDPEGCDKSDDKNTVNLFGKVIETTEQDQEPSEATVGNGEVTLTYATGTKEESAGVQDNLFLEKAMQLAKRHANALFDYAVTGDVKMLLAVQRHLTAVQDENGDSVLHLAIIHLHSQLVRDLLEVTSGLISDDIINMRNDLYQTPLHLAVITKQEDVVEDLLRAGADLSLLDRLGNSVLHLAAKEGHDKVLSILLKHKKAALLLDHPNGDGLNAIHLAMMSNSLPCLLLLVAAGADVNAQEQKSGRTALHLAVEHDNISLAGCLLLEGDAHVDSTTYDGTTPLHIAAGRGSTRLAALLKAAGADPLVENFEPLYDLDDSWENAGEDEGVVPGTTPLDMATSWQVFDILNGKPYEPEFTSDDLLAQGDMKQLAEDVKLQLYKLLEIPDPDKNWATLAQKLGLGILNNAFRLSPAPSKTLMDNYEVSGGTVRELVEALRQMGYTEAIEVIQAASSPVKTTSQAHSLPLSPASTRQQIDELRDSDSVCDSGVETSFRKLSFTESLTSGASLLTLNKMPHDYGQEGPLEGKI

CC12CC1(C)C(=O)N(c1cc(Cl)cc(Cl)c1)C2=O (configuration not stated)
active: [2] 10.3 µM | [6] 11.2 µM | [7] 16.2 µM
not listed: [20]
inactive: all other assays above

CC(C)(C)CC(C)(C)c1ccc(O)cc1
active: [18] 77 µM | [19] 26.7 µM and 58.4 µM and 53.9 µM
inactive: [1] | [2] | [3] | [4] | [5] | [6] | [7] | [8] | [9] | [10] | [20] | [11] | [12] | [13] | [14] | [15] | [16] | [17] | [19]

COc1cc(-c2ccc(N)c(OC)c2)ccc1N
active: [1] 39.3 µM and 2.3 µM | [2] 50 µM | [6] 50 µM | [15] 42.9 µM
inactive: [3] | [4] | [5] | [6] | [7] | [8] | [9] | [10] | [20] | [11] | [12] | [13] | [14] | [15] | [16] | [17] | [18] | [19]

C=CC(=O)OCCCCCC(C)C
not listed: [19]
inactive: all other assays above

O=C1C2(Cl)C3(Cl)C4(Cl)C(Cl)(Cl)C5(Cl)C3(Cl)C1(Cl)C5(Cl)C24Cl (configuration not stated)
inactive: [1] | [3] | [5] | [11] | [14] | [19]
active: [2] 93.4 µM | [4] 15.8 µM | [6] 19.3 µM | [7] 92.7 µM | [8] 91.6 µM | [9] 93.1 µM | [10] 93.5 µM | [20] 93.5 µM | [12] 92.5 µM | [13] 93.4 µM | [15] 9.2 µM | [16] 94.7 µM | [17] 92.4 µM | [18] 72.1 µM | [19] 31.8 µM and 35.1 µM

CCCCCCCCc1ccc(O)cc1
active: [7] 69.3 µM
inactive: all other assays above

C[C@@H]1C[C@@H]([C@H](O)CC2CC(=O)NC(=O)C2)C(=O)[C@@H](C)C1
active: [1] 83.3 µM | [2] 2.39 µM | [3] 17.6 µM | [4] 0.636 µM | [5] 87.6 µM | [6] 8.29 µM | [7] 31.9 µM | [8] 50 µM | [9] 15.6 µM | [10] 16.4 µM | [20] 48.9 µM | [11] 31.1 µM | [13] 50 µM | [14] 80.6 µM | [15] 7.51 µM | [16] 39.6 µM | [17] 16.7 µM | [18] 45.1 µM
inactive: [12] | [19]

Source: PubChem BioAssay (EPA / NIEHS)
